Reference: PubChem BioAssay AID2156 (Johns Hopkins Ion Channel Center, 2009)
Among all 310,000 compounds or so, about 3,400 (1.1%) were called active.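 The calls were made as follows: active = fluorescence ratio B-score at most minus 3 library SDs, with starting brightness B-score within 2 library SDs (cut at about -5.5 in these data); inactive = the rest, inconclusive results apart.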 Only a selection was taken, and actives are over-represented in it overall.

molecular target: Potassium voltage-gated channel subfamily KQT member 2 (Rattus norvegicus) (UniProt O88943); experiment: rat KCNQ2 potassium channel inhibitors, primary screen, cell-based, CHO-K1, FluxOR thallium flux, B-score (AID 2156); conditions: 20 min, at 10 µM; active compounds read low
Sequence (O88943 whole entry, looked up): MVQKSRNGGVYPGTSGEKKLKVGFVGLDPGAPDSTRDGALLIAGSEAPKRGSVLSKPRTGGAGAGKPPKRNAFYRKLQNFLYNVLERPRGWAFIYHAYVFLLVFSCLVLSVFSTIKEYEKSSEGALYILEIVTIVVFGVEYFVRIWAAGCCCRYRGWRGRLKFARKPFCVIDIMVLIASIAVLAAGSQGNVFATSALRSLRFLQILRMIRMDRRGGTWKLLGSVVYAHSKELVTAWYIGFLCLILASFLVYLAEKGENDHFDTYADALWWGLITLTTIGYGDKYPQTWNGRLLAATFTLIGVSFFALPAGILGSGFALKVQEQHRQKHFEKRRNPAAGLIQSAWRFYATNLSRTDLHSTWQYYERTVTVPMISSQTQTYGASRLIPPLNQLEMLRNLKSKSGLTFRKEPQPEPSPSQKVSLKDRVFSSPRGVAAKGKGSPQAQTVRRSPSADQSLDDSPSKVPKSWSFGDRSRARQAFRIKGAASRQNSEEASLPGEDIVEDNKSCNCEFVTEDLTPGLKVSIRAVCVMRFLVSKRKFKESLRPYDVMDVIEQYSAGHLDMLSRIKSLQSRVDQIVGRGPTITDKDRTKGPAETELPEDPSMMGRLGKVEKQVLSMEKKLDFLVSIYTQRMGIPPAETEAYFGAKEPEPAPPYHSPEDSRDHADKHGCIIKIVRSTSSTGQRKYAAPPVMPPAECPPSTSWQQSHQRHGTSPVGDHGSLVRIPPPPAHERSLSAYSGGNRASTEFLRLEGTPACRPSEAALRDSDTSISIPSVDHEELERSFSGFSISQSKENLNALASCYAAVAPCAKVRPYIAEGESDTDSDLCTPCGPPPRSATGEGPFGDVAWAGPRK

| Compound | B-score |
| --- | --- |
| COc1ccccc1C1=NCc2nnc(CSC)n2-c2ccc(Cl)cc21 | inactive |
| CCCCCCCCCCCCn1ccc(=N)cc1 | -3.45 (inactive) |
| CCCCCn1c(=O)c(C(=O)NCc2ccccc2)c(O)c2ccccc21 | -3.71 (inactive) |
| O=c1[nH]c(O)c(C=Nc2cc(F)cc(F)c2)c(=O)[nH]1 | inactive |
| COc1ccccc1CN1CCN(C(=O)Cc2ccccc2)CC1 | -0.38 (inactive) |
| CN(C)CC1Oc2ccccc2OC1(O)c1ccccc1 (stereo not given) | -8.59 (active) |
| O=C(O)C1CSC(c2cccnc2)N1 (stereo not given) | -1.95 (inactive) |
| Cc1ccc(Cn2c(C)c3cnn(CC(=O)N4CCC5(CC4)OCCO5)c(=O)c3c2C)cc1 | inactive |
| CC[C@H]1CC2CN3CCc4c([nH]c5ccccc45)C(C(=O)OC)(C2)C13 (stereo not given in full) | -0.03 (inactive) |
| Cc1nc2ccccn2c1P(=S)(N1CCCCC1)N1CCCCC1 | -5.55 (active) |
| CC(C)(C)c1ccc(CN2C(=O)CN=C(c3ccccc3)c3ccccc32)cc1 | -6.95 (active) |
| O=C(CCN1CCCCC1)NCC(=O)Nc1ccc(Br)cc1C(=O)c1ccccc1 | -0.1 (inactive) |
| CCOC(=O)c1c(-c2ccccc2)oc2ccc(OC(=O)N(C)C)cc12 | -4.87 (inactive) |
| Cc1nn(-c2ccccc2)c(C)c1NC(=O)COC(=O)Cc1ccccc1 | inactive |
| COc1ccc2c(c1)[C@]13CCCCC1C(C2)N(C)CC3 (stereo not given in full) | inactive |
| O=C(c1cc2nc(-c3ccccc3)cc(-c3ccccc3)n2n1)N1CCC2(CC1)OCCO2 | -2.41 (inactive) |
| O=C1CC(=O)N(Cc2ccccc2)C(=O)N1CCCCCCN1C(=O)CC(=O)N(Cc2ccccc2)C1=O | inactive |
| O=C(c1ccccc1[N+](=O)[O-])N1CCC2(CC1)OCCO2 | inactive |
| CC(c1ccccc1)(c1ccccc1)c1ccncc1 | -6.57 (active) |
| COc1ccc(CN2CCN(c3ccccc3F)CC2)c(OC)c1 | -0.09 (inactive) |
| C/C(=N/O)c1ccc2ccc3ccccc3c2c1 | -0.17 (inactive) |
| COc1ccccc1OC(=O)c1ccc(C)c(S(=O)(=O)N2CCOCC2)c1 | inactive |
| COc1ccc(C2N3CC(C)(C)CN23)cc1 (stereo not given) | inactive |
| O=C(NC(c1ccc(Cl)cc1)P(=O)(Oc1ccccc1)Oc1ccccc1)OCc1ccccc1 (stereo not given) | -9.52 (active) |
| C=CC12CN(C)[C@@H]3C4CO[C@H](C[C@H]41)[C@]1(C(=O)Nc4ccccc41)[C@@H]32 (stereo not given in full) | inactive |
